# Screening data (PubChem)
# In the library only some 1.2% were active in any assay of this set; here they are far more common.
# gsp ag: activates gsp, the McCune-Albright syndrome mutation; gsp mutant cells, cAMP HTRF, 30 min; Potency, µM (titrated, usually from 76.9 µM), most hits filed as activators; 340,000 tested, 0.13% active; AID 624287; active = well fitted activation curve with a large enough effect; inconclusive = small, poorly fitted or top-dose-only effect, or another doubt; inactive = no such curve, though single readings can be large or run the other way; cell line not stated here;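 also: phosphodiesterase inhibitor Ro 20-1724 added with compounds to block cAMP breakdown; nearly all actives have a fitted effect of over 60% in size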
#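 Cells in DMEM/10% FBS with G418 were pretreated with compounds in DMSO plus […] (300 uM stock) for 30 min at 37C. cAMP was measured by HTRF (cAMP-d2 plus anti-cAMP antibody-K) after 30 min at room temperature.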
# RXFP1 antagonist: blocks the human relaxin receptor RXFP1 | Q9HBX9 | HEK293-RXFP1, relaxin-stimulated cAMP HTRF, 30 min; stronger effect = lower value | activity change, negative = inhibition, % at 57.5 µM | 350,000 tested, 0.59% active | AID 1259400;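 active = activity change of -60% or lower, but not beyond a set lower limit; inconclusive = change between -60% and -40%, or beyond the set limit; inactive = change above -40%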
# RXFP1 agonist: activates the human relaxin receptor RXFP1. Q9HBX9. 370,000 tested, 0.3% active. HEK293T-RXFP1 cAMP TR-FRET, 30 min; response scale: percent of porcine relaxin response, buffer zero. Potency, µM (top dose mostly 57.5 µM), usual class: activators; also: nearly all actives have a fitted effect of over 60% in size
#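 HEK293 cells stably expressing RXFP1, treated 30 min at 37C with compounds plus PDE4 inhibitor Ro 20174; cAMP measured by HTRF TR-FRET. Normalized to buffer and 29 nM porcine relaxin; EC50 by Hill fit.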
# CCT modulator: changes cytosolic chaperonin activity; activity change, % (test concentration not listed), hits read low; 360,000 tested, 0.3% active; AID 651819; purified chaperonin ATPase assay, HTRF ADP detection, 30 min; in the data active = activity change below about -30%
#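 ATPase activity: ADP formed was measured by HTRF Transcreener (665/615 nm ratio) after 30 min at 37 deg C with 10 uM ATP. Compounds screened at one 76 uM concentration against 40 or 20 nM TRiC in Tris pH 7.4/KCl/MgCl2/DTT buffer.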
# gsp antag: gsp mutant antagonism; 340,000 tested, 0.4% active; AID 624288; gsp-mutant cells, cAMP HTRF, 30 min; Potency, µM (doses to about 76.9 µM), usual class: inhibitors; calls by dose curve; cell line not stated here;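 also: intracellular cAMP measured with PDE inhibitor Ro 20-1724 present during compound exposure; nearly all actives have a fitted effect of over 65% in size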
#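 HTRF cAMP measurement after 30 min RT detection following 30 min, 37C compound treatment alongside […] (added as 300 uM solution) in G418-selected cells seeded at 2000/well and grown 16–24 h.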
# MmCpn inh: blocks the Methanococcus maripaludis chaperonin Mm-Cpn; Potency, µM (top dose mostly 76.9 µM), actives largely listed as inhibitors; purified Mm-Cpn ATPase, ADP Transcreener TR-FRET; 330,000 tested, 0.031% active; also: nearly all actives have a fitted effect of over 80% in size
#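 25 nM Mm-CPN + cpd, 10 min 37°C; + 10 uM ATP, 30 min 37°C; buffer 30 mM Tris pH 7.4, 100 mM KCl, 5 mM MgCl2, 1 mM DTT; Transcreener ADP HTRF detection 30 min RT.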
# Numbers stand for hits; 0 = inactive; ? = inconclusive; - = not tested or not shown; [ ] = another dose, or the depositor's remark. Unless noted, calls follow the shape of the dose curve; as a rule, active = well fitted curve in the direction sought with a large enough effect; inconclusive = small, poorly fitted or top-dose-only effect, or another doubt; inactive = no such curve, though single readings can be large; an effect the other way counts as inactive or inconclusive.
SMILES,gsp ag,RXFP1 antagonist,RXFP1 agonist,CCT modulator,gsp antag,MmCpn inh
CCCCc1ccc(NC(=S)N2CCN(c3ccccn3)CC2)cc1,0,-69,0,0,0,0
CC(CCc1ccccc1)NC(=O)CSc1n[nH]c(-c2ccc(F)cc2)n1 (stereo not given),-,0,0,-,-,-
NS(=O)(=O)c1ccc(CCNc2ncnc3c2cnn3-c2cccc(Cl)c2)cc1,-,-84,0,-,-,-
COc1cccc(NS(=O)(=O)c2ccc3[nH]cc(C(=O)NC4CCCCC4)c(=O)c3c2)c1,-,-,0,-,-,-
COc1ccc(C(=O)NCCn2cc(SCc3cccc(F)c3)c3ccccc32)cc1OC,-,-,0,-,-,-
COc1ccccc1C1CCN(C(=O)c2ccc(C(C)(C)C)cc2)CC1,0[15.4 µM],-90,0,0,0,0
COc1ccccc1N1CCN(C(=O)c2ccc(C(C)(C)C)cc2)CC1,0,0,0,0,0,0
O=C(NCc1ccccc1)C1CCN(S(=O)(=O)c2ccc(N3CCCC3=O)cc2)CC1,?,0,0,0,0,0
CCO[C@@H]1OC(C(=O)NCc2ccccc2)=C[C@H](C2CCCCC2)[C@H]1CCCO,0,-,0,0,11.2µM,-
Cc1nnsc1C(=O)Oc1ccc(Cl)cc1,-,0,0,-,-,-
Cc1ccc(C)c(N2CCN(C(=O)Nc3ccc4c(c3)N(C)C(=O)CS4)CC2)c1,0,0,0,0,40µM,0
CC(=O)Nc1ccc(C=CC=Cc2cccc([N+](=O)[O-])c2)cc1,0,-61,-,0,?,-
CCCCCCCCCn1c2c(c(=N)c3c1CCC3)CCCC2,?,-81,0,0,0,0
NC1(c2ccc(-c3nc4ccn5c(=O)[nH]nc5c4cc3-c3ccccc3)cc2)CCC1,-,-62,-,-,-,-
COc1cccc(NC(=O)CN(C)C(=O)c2ccc3ccccc3c2)c1,0,0,0,0,0,0
C=CCc1cc(Cl)ccc1OCCCNC(C)CC (stereo not given),0,-63,0,0,0,0
O=C(NCC(c1ccco1)S(=O)(=O)c1ccc(Cl)cc1)c1ccccc1F (stereo not given),-,0,0,-,-,-
O=C(/C(=C\c1ccccc1)c1nc2ccccc2[nH]1)c1ccc(Cl)cc1,0,0,0,0,0,0
Cc1c(C(=O)Nc2cccc(C#N)c2)sc2nc3n(c(=O)c12)CCCCC3,-,0,0,-,-,-
O=C(CC1C(=O)NCCN1Cc1cccc(F)c1)NC1CCCCCC1 (stereo not given),0,0,0,0,0,0
Cc1sc2ncn(CC(=O)NCc3ccccc3)c(=O)c2c1C,?,0,0,0,0,0
Cc1sc2ncnc(N3CCC(C(=O)NCC(=O)Nc4ccc(F)c(F)c4)CC3)c2c1C,0,0,0,0,40µM,0
COc1ccc(-c2cc(C(=O)N(C)Cc3cccc(OC)c3OC)c3ccccc3n2)cc1OC,0[15.4 µM],0,0,0,0,0
O=c1c2oc3ccccc3c2n(Cc2cccc(F)c2)c(=O)n1Cc1ccc2c(c1)OCO2,-,0,0,-,-,-
Cc1ccc(S(=O)(=O)/N=C(/Nc2ccc(F)cc2F)c2ccccc2)cc1,0,-64.5,0,0,0,0
O=C(Cc1ccc(S(=O)(=O)N2CCCC2)s1)N1CCN(c2ccccc2)CC1,0[15.4 µM],0,0,-93,0,0
Cc1ccc(-n2c(-c3ccco3)nc3c(cnn3-c3ccccc3Cl)c2=O)cc1,-,-,0,-,-,-
O=C(Nc1cccc(/C=C/c2ccccn2)c1)c1ccc(-n2cncn2)c([N+](=O)[O-])c1,0[15.4 µM],0,0,0,39.8µM,0
O=C(CCOCCOCCOCCOCCC(=O)Nc1c(I)cc(I)c(C(=O)O)c1I)Nc1c(I)cc(I)c(C(=O)O)c1I,-,0,-,-,-,-
CCN(CC)S(=O)(=O)c1ccc(-c2nnc(SCC(=O)N3c4ccccc4CC3C)n2CC)cc1 (stereo not given),0,0,0,0,28µM,0
